Inconclusive results are not listed. Unmarked numbers belong to inactive results. Active and inactive are the calls of the source. Unless noted, calls follow the shape of the full dose curve.
The compounds below were run against Nuclear receptor subfamily 1 group I member 2 (Homo sapiens) (UniProt O75469) (assay: CYP3A4 induction through human pregnane X receptor (PXR) by small molecules, qHTS assay (AID 1346984; active = well fitted curve in the direction sought with a large enough effect in the repeat runs; an effect the other way counts as inactive or inconclusive; also: nearly all actives have a fitted effect of over 40% in size)). Conditions: DPX-2 HepG2 PXR, CYP3A4-luciferin luminescence, 24 h; series mostly up to 46.1 µM; activation: at the top concentration.
In short: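 qHTS, concentration-response format: HepG2 DPX-2 line, PXR/CYP3A4-luc. Exposure 24 h, 37C. Substrate Luciferin-IPA 3uM final, 3 h. Detection One-Glo, 30 min RT.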
% is scaled to controls: 0 for no effect and ±100 for the full control effect.

Structure (SMILES) | activation
CCS(=O)(=O)C(C)(C)S(=O)(=O)CC | 2.65%
O=C(O)c1ccc2[nH]cc(CCCCN3CC=C(c4ccccc4)CC3)c2c1 | -1.73%
CCN(Cc1ccc(Cl)nc1)/C(=C/[N+](=O)[O-])NC | -7.45%
Cc1ncc2n1-c1ccc(Cl)cc1C(c1ccccc1F)=NC2 | -20.7%
COC(=O)C(c1ccccc1)C1CCCCN1 (configuration not stated) | 0.243%
C[C@H]1CCC[C@H](O)CCCCCc2cc(O)cc(O)c2C(=O)O1 | -24.8%
CC(C)CC(N(C)C)C1(c2ccc(Cl)cc2)CCC1 (configuration not stated) | 3.5%
C[C@@H]1CN(C2CCC(C#N)(c3ccc(F)cc3)CC2)CC[C@]1(C(=O)O)c1ccccc1 (some centres not stated) | 9.5% [at 20.6 µM]
COc1cc2c(cc1OC)[C@@]13CCN4CC5=CCO[C@H]6CC(=O)N2[C@H]1[C@H]6[C@H]5C[C@H]43 | -12.5%
CCC1(c2ccccc2)C(=O)NC(=O)NC1=O | -0.46%
NC1=NC(=O)C(c2ccccc2)O1 (configuration not stated) | -1.05%

What follows are compounds tested against Nuclear receptor subfamily 1 group I member 2 (Homo sapiens) (UniProt O75469) (assay: Human pregnane X receptor (PXR) activation by small molecules, qHTS assay (AID 1346985; active = well fitted curve in the direction sought with a large enough effect in the repeat runs; an effect the other way counts as inactive or inconclusive; also: nearly all actives have a fitted effect of over 40% in size; also: potency is read from the fitted curve at half-maximal effect)). Conditions: DPX-2 HepG2 CYP3A4-luciferase, 24 h; series mostly up to 38.3 µM; activation: at the top concentration.
In short: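 DPX-2 cells (HepG2 co-transfected with a PXR response element and a CYP3A4-promoter luciferase construct) were seeded at 2,000 per well, rested 5 hr at 37C, then exposed to DMSO-dissolved compounds for 24 hr. Activation was read as luciferase luminescence.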

Structure (SMILES) | activation | Potency
CCS(=O)(=O)C(C)(C)S(=O)(=O)CC | -0.944% | 
O=C(O)c1ccc2[nH]cc(CCCCN3CC=C(c4ccccc4)CC3)c2c1 | 6.68% | 
CCN(Cc1ccc(Cl)nc1)/C(=C/[N+](=O)[O-])NC | -0.461% | 
CN1C(=S)CN=C(c2ccccc2)c2cc(Cl)ccc21 |  | 14.1 µM (active)
COC(=O)C(c1ccccc1)C1CCCCN1 (configuration not stated) | -4.07% | 
C[C@H]1CCC[C@H](O)CCCCCc2cc(O)cc(O)c2C(=O)O1 |  | 12.6 µM (active)
CC(C)CC(N(C)C)C1(c2ccc(Cl)cc2)CCC1 (configuration not stated) | 2.94% | 
C[C@@H]1CN(C2CCC(C#N)(c3ccc(F)cc3)CC2)CC[C@]1(C(=O)O)c1ccccc1 (some centres not stated) | -4.81% [at 17.1 µM] | 
CCC1(c2ccccc2)C(=O)NC(=O)NC1=O | 2.57% | 
NC1=NC(=O)C(c2ccccc2)O1 (configuration not stated) | -5.85% | 

These compounds were tested against Acetylcholinesterase (Homo sapiens) (UniProt P22303) (assay: Acetylcholinesterase (AChE) small molecule antagonists: colormetric cell-based qHTS assay (AID 1347395; also: nearly all actives have a fitted effect of over 30% in size)). Conditions: SH-SY5Y cells AChE activity, colorimetric (Ellman); series mostly up to 115 µM; activity, negative = inhibition: at the top concentration.
Chain of Acetylcholinesterase (Homo sapiens) (P22303 whole entry, looked up): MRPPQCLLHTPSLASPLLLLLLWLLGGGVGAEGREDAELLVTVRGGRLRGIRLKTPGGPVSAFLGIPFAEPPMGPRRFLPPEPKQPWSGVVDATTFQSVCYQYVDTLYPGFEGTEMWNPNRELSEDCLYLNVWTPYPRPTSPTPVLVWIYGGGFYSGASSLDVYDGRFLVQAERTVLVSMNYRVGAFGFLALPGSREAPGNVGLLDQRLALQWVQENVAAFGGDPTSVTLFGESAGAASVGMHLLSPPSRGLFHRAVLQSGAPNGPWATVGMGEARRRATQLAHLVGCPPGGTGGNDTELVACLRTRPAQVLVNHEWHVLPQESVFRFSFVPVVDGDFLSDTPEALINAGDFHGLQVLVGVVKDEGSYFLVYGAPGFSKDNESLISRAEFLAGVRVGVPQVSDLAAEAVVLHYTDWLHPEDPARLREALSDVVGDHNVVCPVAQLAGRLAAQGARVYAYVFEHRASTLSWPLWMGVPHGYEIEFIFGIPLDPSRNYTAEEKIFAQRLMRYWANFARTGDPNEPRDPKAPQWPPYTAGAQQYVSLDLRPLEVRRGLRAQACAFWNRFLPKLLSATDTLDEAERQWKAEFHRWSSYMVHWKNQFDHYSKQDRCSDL
In short: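 Neuroblastoma line SH-SY5Y supplied the enzyme; cells were preincubated with compound for 30 min at 37 C and 5% CO2. Acetylthiocholine with DTNB was then added for 90 min at 37 C, and thiocholine was measured by colour.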

Structure (SMILES) | activity, negative = inhibition
CCS(=O)(=O)C(C)(C)S(=O)(=O)CC | 3.87% [at 52.9 µM]
O=C(O)c1ccc2[nH]cc(CCCCN3CC=C(c4ccccc4)CC3)c2c1 | 2.52% [at 52.9 µM]
O=[N+]([O-])c1cc(Cl)c(Cl)c(Cl)c1 | 0.329%
CCN(Cc1ccc(Cl)nc1)/C(=C/[N+](=O)[O-])NC | -2.36% [at 52.9 µM]
C[N+](C)=CCl | 0.422%
CCC(C)(C)c1cc(-n2nc3ccccc3n2)c(O)c(C(C)(C)CC)c1 | -0.158%
OCCSCSCCO | -4.63%
ClCCCN1CCN(c2cccc(Cl)c2)CC1 | 0.168% [at 52.9 µM]
C=C(C)CN(CC)c1c([N+](=O)[O-])cc(C(F)(F)F)cc1[N+](=O)[O-] | -1.25%
CC(C)[N+](=O)[O-] | 0.716%
Cc1cccc(C#N)c1 | 0.239%
COC(=O)c1ccccc1S(=O)(=O)NC(=O)N(C)c1nc(C)nc(OC)n1 | 0.291%
CC(C)(C)C(=O)C(Oc1ccc(Cl)cc1)n1cncn1 (configuration not stated) | 3.77%
CN1C(=S)CN=C(c2ccccc2)c2cc(Cl)ccc21 | 1.58% [at 52.9 µM]
O=NN1CCN(N=O)CC1 | 0.291%
O=C(O)c1cccc(Cl)c1 | 0.419%
O=CNC(N1CCN(C(NC=O)C(Cl)(Cl)Cl)CC1)C(Cl)(Cl)Cl (configuration not stated) | -1.42%
Cc1ncc2n1-c1ccc(Cl)cc1C(c1ccccc1F)=NC2 | 0.42% [at 52.9 µM]

Structure (SMILES) | activity, negative = inhibition
CCOC(=O)CP(=O)(OCC)OCC | -5.34%
COC(=O)C(c1ccccc1)C1CCCCN1 (configuration not stated) | 0.0957%
COC(=O)C(C)Oc1ccc(Oc2ccc(Cl)cc2Cl)cc1 (configuration not stated) | -0.888%
C[C@H]1CCC[C@H](O)CCCCCc2cc(O)cc(O)c2C(=O)O1 | -9.94%
CCCCc1ccc(O)cc1 | 0.869%
C[C@@H]1CN(C2CCC(C#N)(c3ccc(F)cc3)CC2)CC[C@]1(C(=O)O)c1ccccc1 (some centres not stated) | 0.318% [at 52.9 µM]
COc1cc(OC)nc(Oc2cccc(Oc3nc(OC)cc(OC)n3)c2C(=O)O)n1 | 0.21%
N#CCNCC#N | -0.186%
CCNc1nc(NC(C)C)nc(OC)n1 | 0.994%
Cc1cnc[nH]1 | -3.04%
COc1cc2c(cc1OC)[C@@]13CCN4CC5=CCO[C@H]6CC(=O)N2[C@H]1[C@H]6[C@H]5C[C@H]43 | -1.51%
CCC1(c2ccccc2)C(=O)NC(=O)NC1=O | 1.03%
CC(Oc1ccc(Oc2ncc(C(F)(F)F)cc2Cl)cc1)C(=O)O (configuration not stated) | 0.105%
CN(N=O)C(N)=O | 2.52%
NC1=NC(=O)C(c2ccccc2)O1 (configuration not stated) | 2.15% [at 52.9 µM]
OC(Cn1cncn1)(c1ccc(F)cc1)c1ccccc1F (configuration not stated) | 0.464%
ClC(Cl)Br | -3.17%
CCC#N | 0.323%

Source: PubChem BioAssay (Tox21)
